Among the data in PubChem BioAssay (Tox21) are Potency and max response values, retold here.

The nature of assay [1]: A CellTox Green Cytotoxicity Assay to monitor cytotoxicity in HEK293 cells - 24 hour (AID 1224875). Note: nearly all actives have a fitted effect of over 45% in size. Note: potency is the fitted concentration of half-maximal effect. In outline: (§1)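 Homogeneous no-lysis format: HEK293 cell suspension mixed with CellTox Green reagent, seeded, incubated 5 h at 37 C/5% CO2, then dosed by pintool with compound in DMSO.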
Assay [2] can be described thus: qHTS RealTime-Glo MT Cell Viability Assay in HEK293 cells - 0 hour (AID 1224880). Note: top concentration of the series differs between compounds; nearly all actives have a fitted effect of over 45% in size. In outline:
(§2)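 Measured as luminescence from the same continuously cultured HEK293 wells at successive time points (0, 8, 16, 24, 32, 40 h) after compound addition. Reagent present from seeding; dosing at 5 h; incubation 37 C.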
A general note: Quantitative high-throughput screening tests each substance at several concentrations.

A short description of assay [3]: A CellTox Green Cytotoxicity Assay to monitor cytotoxicity in HEK293 cells - 32 hour (AID 1224881). Note: nearly all actives have a fitted effect of over 40% in size. Note: potency is the fitted concentration of half-maximal effect. The method, boiled down:
as §1

A short description of assay [4]: A CellTox Green Cytotoxicity Assay to monitor cytotoxicity in HepG2 cells - 0 hour (AID 1224882). Note: nearly all actives have a fitted effect of over 35% in size. In outline:
(§3)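 Fluorescent DNA-binding dye, 600 HepG2 cells/well, 5 h preincubation then compound in DMSO; same plates read at 0–40 h, 37 C.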

The nature of assay [5]: A CellTox Green Cytotoxicity Assay to monitor cytotoxicity in HEK293 cells - 8 hour (AID 1224884). Note: nearly all actives have a fitted effect of over 35% in size. In outline: as §1
Assay [6] is described as follows: qHTS RealTime-Glo MT Cell Viability Assay in HEK293 cells - 8 hour (AID 1224887). Note: nearly all actives have a fitted effect of over 50% in size. Note: potency is the fitted concentration of half-maximal effect. The method, boiled down: as §2
The nature of assay [7]: A CellTox Green Cytotoxicity Assay to monitor cytotoxicity in HEK293 cells - 16 hour (AID 1224888). Note: nearly all actives have a fitted effect of over 35% in size. In outline: as §1
A short description of assay [8]: A CellTox Green Cytotoxicity Assay to monitor cytotoxicity in HEK293 cells - 40 hour (AID 1224871). Note: nearly all actives have a fitted effect of over 45% in size. Note: potency is the fitted concentration of half-maximal effect. The method, boiled down: as §1
Assay [9] can be described thus: qHTS RealTime-Glo MT Cell Viability Assay in HEK293 cells - 16 hour (AID 1224872). Note: nearly all actives have a fitted effect of over 50% in size. Note: potency is the fitted concentration of half-maximal effect. In outline:
(§4)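 Viability tracked continuously by luminescence as live cells reduce a prosubstrate for NanoLuc; HEK293 cells preincubated 5 h, compound-treated at 37 C, and read at 0, 8, 16, 24, 32 and 40 h.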

Assay [10] can be described thus: qHTS RealTime-Glo MT Cell Viability Assay in HepG2 cells - 8 hour (AID 1224873). Note: nearly all actives have a fitted effect of over 55% in size. The method, boiled down: (§5)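 HepG2 cells mixed with RealTime-Glo MT reagents (NanoLuc plus cell-permeant prosubstrate) were seeded at 600 cells/well, incubated 5 h at 37 C/5% CO2, then pinned with compounds in DMSO; nonlytic luminescence tracked viability during 40 h treatment.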
A short description of assay [11]: qHTS RealTime-Glo MT Cell Viability Assay in HEK293 cells - 40 hour (AID 1224874). Note: nearly all actives have a fitted effect of over 50% in size. Note: potency is the fitted concentration of half-maximal effect. Conditions: RealTime-Glo luminescence; max response: stronger effect = lower value. In outline: as §2
Assay [12] is described as follows: A CellTox Green Cytotoxicity Assay to monitor cytotoxicity in HepG2 cells - 16 hour (AID 1224876). Note: nearly all actives have a fitted effect of over 45% in size. Note: potency is the fitted concentration of half-maximal effect. The method, boiled down: as §3
A short description of assay [13]: qHTS RealTime-Glo MT Cell Viability Assay in HepG2 cells - 32 hour (AID 1224877). Note: nearly all actives have a fitted effect of over 55% in size. Note: potency is the fitted concentration of half-maximal effect. The method, boiled down:
(§6)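 Viability was tracked continuously by NanoLuc luminescence from prosubstrate reduced by living HepG2 cells, at successive time points over 40 h of compound exposure. Cells with reagent were preincubated 5 h at 37 °C before compound addition.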

A short description of assay [14]: A CellTox Green Cytotoxicity Assay to monitor cytotoxicity in HepG2 cells - 24 hour (AID 1224878). Note: nearly all actives have a fitted effect of over 45% in size. Note: potency is the fitted concentration of half-maximal effect. In outline: as §3
Assay [15] in a line: A CellTox Green Cytotoxicity Assay to monitor cytotoxicity in HepG2 cells - 40 hour (AID 1224879). Note: nearly all actives have a fitted effect of over 40% in size. Note: potency is the fitted concentration of half-maximal effect. The method, boiled down: as §3
Assay [16] in a line: A CellTox Green Cytotoxicity Assay to monitor cytotoxicity in HepG2 cells - 32 hour (AID 1224883). Note: nearly all actives have a fitted effect of over 50% in size. Note: potency is the fitted concentration of half-maximal effect. In outline:
as §3

The nature of assay [17]: qHTS RealTime-Glo MT Cell Viability Assay in HEK293 cells - 24 hour (AID 1224886). Note: nearly all actives have a fitted effect of over 50% in size. Note: potency is the fitted concentration of half-maximal effect. In outline: as §4
Assay [18] is described as follows: qHTS RealTime-Glo MT Cell Viability Assay in HepG2 cells - 0 hour (AID 1224889). Note: nearly all actives have a fitted effect of over 50% in size. Note: potency is the fitted concentration of half-maximal effect. The method, boiled down:
as §6

A short description of assay [19]: qHTS RealTime-Glo MT Cell Viability Assay in HepG2 cells - 16 hour (AID 1224885). Note: nearly all actives have a fitted effect of over 50% in size. The method, boiled down: as §6
Assay [20] can be described thus: qHTS RealTime-Glo MT Cell Viability Assay in HepG2 cells - 40 hour (AID 1224870). Note: nearly all actives have a fitted effect of over 50% in size. Note: potency is the fitted concentration of half-maximal effect. In outline: as §5

Structures are written as SMILES. Several values for one entry are separate records, joined by “and”; a condition that tells them apart may be missing. Equal entries are not always repeated. Values without a mark were called inactive. Records with an inconclusive call do not appear. Activity calls are given as the source filed them. Calls come from the whole dose curve; as a rule, active = well fitted curve in the direction sought with a large enough effect in the repeat runs; inconclusive = weak or mixed curves; inactive = no such curve, though single readings can be large; an effect the other way counts as inactive or inconclusive.
% is set by controls: 0 for no effect and ±100 for the full control effect.

With `O=[N+]([O-])C(Br)(CO)CO`, the Potency entry in assay [1], in [2], in [3], in [4], in [5] and in assay [6] was “inactive” throughout. Besides, in assay [7], the Potency entry is “inactive”.

For `CN1C[C@H](CNC(=O)OCc2ccccc2)C[C@@H]2c3cccc4c3c(cn4C)C[C@H]21`, the Potency result in [8], in assay [10], in assay [1], in [2], in [3] and in [4] was “inactive” throughout. In addition, the Potency entry in assay [5], in [7] and in assay [18] was “inactive” in each case. For the same compound, the Potency is 21.3 µM (active) in [9]; 23.9 µM (active) in [11]; 23.9 µM (active) in assay [12]; 23.9 µM (active) in assay [13]; 26.8 µM (active) in assay [14]; 23.9 µM (active) in [15]. Further, the Potency in [16] was 26.8 µM (active); in [17], 21.3 µM (active).

`O=C(O)C(F)(F)C(F)(F)C(F)(F)C(F)(F)C(F)(F)C(F)(F)C(F)(F)C(F)(F)C(F)(F)C(F)(F)F`: the Potency entry in assay [8], in assay [9], in assay [1], in [2], in assay [3] and in assay [5] was “inactive” in each case. Further, the Potency entry in assay [19], in assay [17], in assay [6] and in assay [7] was “inactive” in each case. Besides, the max response in assay [11] was 13.9%.

For the compound `CCOP(=S)(OCC)SCn1nnc2ccccc2c1=O`, the Potency entry in assay [20], in [1], in assay [12], in [13], in assay [14] and in assay [15] was “inactive” each time. The Potency result in assay [2], in assay [3], in assay [4], in assay [16], in assay [5] and in assay [7] was “inactive” throughout. Also, the Potency in [9] was 21.9 µM (active); in [11] it was 19.5 µM (active); in [17], 21.9 µM (active); in [6] it was 21.9 µM (active); in assay [18] it was 24.5 µM (active).

`CO/C=C(/C(=O)OC)c1ccccc1COc1cccc(C(F)(F)F)n1`: the Potency entry in assay [20], in assay [1], in [12], in [13], in assay [14] and in assay [15] was “inactive” each time. The Potency result in assay [2], in assay [4], in assay [16], in [7] and in assay [18] was “inactive” each time. Also, the Potency in [11] was 6.16 µM (active).

Take `Clc1ccc(C(OCCN2CCCCC2)c2ccccc2)cc1` (stereo not drawn): the Potency result in assay [20], in [10], in assay [13], in assay [4], in assay [5] and in [19] was “inactive” each time. Besides, the Potency entry in [6], in [7] and in assay [18] was “inactive” in each case.

In the case of `NC(=O)CI`, the Potency is 6.22 µM (active) in [20] and 9.86 µM (active) in assay [13]. Moreover, the Potency result in [9], in assay [2], in assay [4] and in assay [6] was “inactive” in each case. The max response in assay [11] is 1.19%.

As for `CC(C)(C)c1cc([N+](=O)[O-])cc([N+](=O)[O-])c1O`, the Potency result in [10], in assay [1], in [12], in assay [14], in assay [3] and in assay [4] was “inactive” throughout. For the same compound, the Potency entry in assay [19], in assay [6] and in assay [7] was “inactive” throughout.

Regarding `CS/C(C)=N/OC(=O)N(C)SN(C)C(=O)O/N=C(\C)SC`, the Potency in [8] is 49 µM (active); in assay [9] it was 38.9 µM (active); in assay [11] it was 43.6 µM (active); in assay [14] it was 54.9 µM (active); in assay [15], 54.9 µM (active); in [3], 54.9 µM (active). Also, the results for the Potency in assay [16], in assay [17] and in assay [6] were 54.9 µM (active), 49 µM (active) and 43.6 µM (active), respectively. Further, the Potency result in assay [2], in [4] and in assay [18] was “inactive” each time.

Turning to `C(=NC1CCCCC1)=NC1CCCCC1`, the Potency is 12.4 µM (active) and 12.3 µM (active) in assay [20]; 19.6 µM (active) and 19.5 µM (active) in assay [9]; 17.5 µM (active) and 24.5 µM (active) in assay [11]; 22 µM (active) and 34.7 µM (active) in assay [1]; 11 µM (active) and 15.5 µM (active) in assay [14]; 9.84 µM (active) and 11 µM (active) in assay [15]. In addition, the Potency in assay [3] is 19.6 µM (active) and 24.5 µM (active); in assay [17], 19.6 µM (active) and 19.5 µM (active). For the same compound, the Potency entry in [12], in assay [2], in [4], in assay [5] and in assay [18] was “inactive” each time.

Consider `CC1(C)CCC(Cc2ccc(Cl)cc2)C1(O)Cn1cncn1` (stereo not drawn), for which the Potency result in assay [20], in [1], in assay [2], in assay [3], in assay [4] and in assay [5] was “inactive” in each case. Moreover, the Potency result in [7] and in [18] was “inactive” each time. Moreover, the Potency in [9] is 24.5 µM (active); in [11] it was 24.5 µM (active); in assay [12], 54.9 µM (active); in assay [15], 54.9 µM (active); in assay [16], 54.9 µM (active); in [17], 24.5 µM (active).

Regarding `CNP(=O)(OC)Oc1ccc(C(C)(C)C)cc1Cl` (stereo not drawn), the Potency entry in [20], in [10], in [13], in assay [2], in assay [4] and in assay [19] was “inactive” throughout. Also, the Potency result in assay [7] and in assay [18] was “inactive” in each case. The Potency in assay [15] was 54.9 µM (active).

`CCCN(CCCl)c1c([N+](=O)[O-])cc(C(F)(F)F)cc1[N+](=O)[O-]`: the Potency entry in assay [20], in assay [10], in assay [1], in [12], in [13] and in assay [14] was “inactive” each time. Also, the Potency result in [15], in assay [2], in [3], in assay [4], in [5] and in assay [19] was “inactive” throughout. The Potency entry in [17], in [7] and in [18] was “inactive” each time. Besides, in assay [11], the max response was 1.89%. Moreover, the Potency in assay [6] is 38.9 µM (active).

As to `CCOC(=O)[C@]1(c2ccccc2)Oc2ccccc2[C@@H]1N`, the Potency entry in assay [20], in assay [10], in [1], in [12], in assay [13] and in [14] was “inactive” throughout. Further, the Potency result in assay [15], in assay [2], in assay [3], in [4], in assay [5] and in [6] was “inactive” in each case. In addition, the Potency result in assay [7] and in assay [18] was “inactive” each time.
